Rows were chosen to be rich in hits. Some 12% of all compounds tested hit in one or more screens of this group.
RORgamma inh: qHTS for inhibitors of ROR gamma transcriptional activity; Drosophila S2 Gal4-RORgamma UAS-luciferase reporter, 20 h; Potency, µM (titrated, usually from 53.6 µM), for the others: at the highest dose activity change, negative = inhibition, most hits filed as inhibitors; Nuclear receptor ROR-gamma (Mus musculus), P51450; actives 5.4% (n = 310,000); also: nearly all actives have a fitted effect of over 60% in size
Target sequence (P51450 whole entry, looked up, the tested form may be a part): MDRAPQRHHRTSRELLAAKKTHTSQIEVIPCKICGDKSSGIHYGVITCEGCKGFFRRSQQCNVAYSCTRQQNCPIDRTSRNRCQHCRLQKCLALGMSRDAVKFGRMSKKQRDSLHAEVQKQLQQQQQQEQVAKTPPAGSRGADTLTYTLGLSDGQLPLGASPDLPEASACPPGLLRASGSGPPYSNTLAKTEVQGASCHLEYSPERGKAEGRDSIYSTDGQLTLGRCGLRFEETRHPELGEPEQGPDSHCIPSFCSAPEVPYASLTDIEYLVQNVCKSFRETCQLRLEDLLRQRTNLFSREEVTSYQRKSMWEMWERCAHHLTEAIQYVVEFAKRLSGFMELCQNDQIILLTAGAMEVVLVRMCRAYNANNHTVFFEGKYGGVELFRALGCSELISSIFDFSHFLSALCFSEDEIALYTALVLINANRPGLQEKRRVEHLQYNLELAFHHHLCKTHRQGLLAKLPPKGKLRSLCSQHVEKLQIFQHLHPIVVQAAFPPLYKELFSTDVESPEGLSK
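Stable Schneider cell line, Gal4 DNA-binding domain fused to ROR gamma, UAS-luciferase. Cmpd 1 hr RT → CuSO4 700 uM final → 20 hr RT → luciferase reagent 10 min → luminescence.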
PLK1 PBD inh: qHTS for Inhibitors of PLK1-PDB (polo-like kinase 1 - polo-box domain): Primary Screen. AID 720504, 2013. Plk1 PBD binding of FITC phosphopeptide, fluorescence polarization. Potency, µM, for inactives: max response, negative = inhibition, most hits filed as inhibitors. actives 2.8% (n = 360,000); also: series mostly up to about 57 µM; nearly all actives have a fitted effect of over 65% in size
Gal4-VP16 FLuc: VP16 counterscreen qHTS for inhibitors of ROR gamma transcriptional activity | Drosophila S2 Gal4-VP16 UAS-luciferase, luminescence, 20 h | Potency, µM (top dose mostly 53.6 µM), for the others: top-dose activity, negative = inhibition, most hits filed as inhibitors | actives 3.5% (n = 310,000) | AID 2546, 2010;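 also: Gal4-VP16 expression switched on by copper sulfate through the metallothionein promoter; nearly all actives have a fitted effect of over 50% in size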
ALDH1A1 block: qHTS Assay for Inhibitors of Aldehyde Dehydrogenase 1 (ALDH1A1); Aldehyde dehydrogenase 1A1 (Homo sapiens), P00352; Purified ALDH1A1, NADH fluorescence, propionaldehyde substrate; Potency, µM (doses to about 75.3 µM), inactives show at the top dose activity, negative = inhibition, hits mostly inhibitors; actives 7.3% (n = 220,000); active = well fitted inhibition curve with a large enough effect, not every such curve was filed as active; inconclusive = small, poorly fitted or top-dose-only effect, or another doubt; inactive = no such curve, though single readings can be large or run the other way;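 also: plate controls were no enzyme wells and a reference inhibitor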
Sfp PPTase inh: qHTS Assay for Inhibitors of Bacillus subtilis Sfp phosphopantetheinyl transferase (PPTase) | AID 1490, 2009 | actives 3.5% (n = 310,000) | Biochemical Sfp PPTase activity, qHTS | Potency, µM, without a hit: largest response in the series, negative = inhibition, usual class: inhibitors | 4'-phosphopantetheinyl transferase ffp (Bacillus subtilis), Q9F4F7;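 also: the enzyme is Sfp with the accession as filed and its product quenches rhodamine fluorescence; 0% = enzyme reaction without inhibitor and -100% = no enzyme wells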
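Buffer: 50 mM Hepes-Na pH 7.6, 10 mM MgCl2, 0.01% Nonidet P-40, 0.01% BSA. Enzyme 15 nM, pre-exposed to compound 15 min; substrates then added and fluorescence change tracked over 30 min.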
The depositor's hits bear a star; ? = inconclusive; · = no result shown; [ ] = dose if it differs, or a comment. Unless noted, calls follow the shape of the dose curve; as a rule, active = well fitted curve in the direction sought with a large enough effect; inconclusive = small, poorly fitted or top-dose-only effect, or another doubt; inactive = no such curve, though single readings can be large; an effect the other way counts as inactive or inconclusive. Unless noted, % is scaled to controls: 0 for no effect and ±100 for the full control effect; potency is read from the fitted curve at half-maximal effect.

SMILES	RORgamma inh	PLK1 PBD inh	Gal4-VP16 FLuc	ALDH1A1 block	Sfp PPTase inh
O=C(C1CCN(c2ncnc3c2sc2cccc(F)c23)CC1)N1CCOCC1	-6%	-3%	-27%	2%	21%
Cc1ccc(-n2nc(C)c3c2OC(N)=C(C#N)C3c2ccco2)cc1 (centres undefined)	?	?	1%	1.6µM*	-16%
O=C(CNc1cccc(Cl)c1)NNC(=S)NCc1ccccc1	14µM*	-22%	-13%	0%	23%
COC(=O)Cc1c[nH]c2cccc(OCC(O)CN(Cc3ccc([N+](=O)[O-])cc3)C(C)(C)C)c12 (centres undefined)	10%	-3%	2%	25µM*	-10%
COc1ccc(NC(=O)C(C/C=C(/C)Cl)C(C)=O)cc1 (centres undefined)	-5%	3.8µM*	6%	4%	23%
CC(C)(C)c1ccc(-c2nc3[nH]c(=O)cc(NC(=O)c4ccco4)n3n2)cc1	?	24µM*	8%	·	40µM*
Cc1nc2ccccc2cc1OCc1ccc(Cl)cc1	?	0%	3.5µM*	-11%	?
Oc1c(Br)cc(/C=N/NC(=S)NCc2ccco2)cc1Br	?	?	-10%	·	-17%
Cc1ccccc1NC(=O)c1nnn(-c2ccc3c(c2)OCCO3)c1N	0.63µM*	-2%	?	·	4%
COc1ccc2c(c1)[C@]1(C)CCC(=O)C[C@H]1CC2	17%	·	3%	2.8µM*	0%
O=C(NCCc1ccccc1)C1CCN(S(=O)(=O)c2cccs2)CC1	44%	-16%	?	10µM*	11%
O=C(c1ccco1)N1CCC2(CC1)CCN(c1ccccn1)CC2	8%	·	-8%	?	6%
C[C@]12CCC(=O)C=C1CC[C@@H]1[C@H]2[C@@H](O)C[C@@]2(C)[C@H]1CC[C@]2(O)C(=O)CO	-8%[10 µM]	·	-5%	·	15%
O=C(COC(=O)C1(c2ccc(F)cc2)CCCC1)NCc1ccco1	?	-13%	8%	-8%	56µM*
COc1ccc(C)cc1NC(=O)CSc1nnc(-c2cc(C)[nH]n2)n1N	5%	-16%	0%	·	5%
COc1ccc(NCc2cc3ccccc3[nH]c2=O)cc1	23%	-10%	-1%	7.9µM*	7%
CCCC(=O)Nc1ccc2c(c1)C(=O)N(C)C[C@@H](OC)[C@H](C)CN(Cc1ccc(-c3ccccn3)cc1)[C@@H](C)CO2	·	-1%	·	·	·
COc1ccc(C(=S)N2CCN(c3ccccc3C)CC2)cc1	?	21µM*	6%	·	?
CCCNC(=O)C1(C)CCN(CCOc2ccc(Cl)cc2)C1 (centres undefined)	·	0%	·	·	·
CN1C(=O)[C@@](O)(c2cn(C)c3ccccc23)c2cc(Br)ccc21	·	-3%	·	·	·
C[n+]1c(-c2ccccc2)cc2c(=Cc3ccccc3)c3ccccc3n21	·	3.8µM*	·	·	·
Fc1ccccc1Cc1noc(CN2CCC(OCc3cccnc3)CC2)n1	1%	-9%	-4%	?	35µM*
CC(C)(C)c1ccc(OCCN2CCCC2)cc1	-26%	2%	3%	-15%	-1%
S=C(CN1CCCC1=S)NCCc1ccccc1	7.9µM*	-11%	?	·	-13%
Nc1nc(Cl)nc2c1ncn2[C@@H]1O[C@H](CO)[C@H](O)C1F (some centres undefined)	-11%[10 µM]	·	?	·	11%
SMILES	RORgamma inh	PLK1 PBD inh	Gal4-VP16 FLuc	ALDH1A1 block	Sfp PPTase inh
Cc1cccc(C(=O)N=c2c(C#N)cc3c(=O)n4cccc(C)c4nc3n2Cc2ccco2)c1	-16%	-28%	-8%	?	28µM*
O=C(Nc1ccncc1)c1cc(F)cc(F)c1	?	-11%	25µM*	-1%	-9%
O=C(O)CSc1ncnc2c1sc1nc(-c3ccccc3)c3c(c12)CCC3	-5%	30µM*	-5%	·	5%
C[C@@H](c1ccccc1)N1C[C@@H](COCc2ccccc2)Oc2cc(N3CCC[C@H]3C(N)=O)ccc2S1(=O)=O	·	1%	·	·	·
O=C(C1CC1)N1CCc2cc(Br)cc(S(=O)(=O)NCc3ccccn3)c21	-12%	-4%	-1%	?	-1%
O=C(CN(Cc1ccco1)C(=O)CNS(=O)(=O)c1ccc(F)cc1)NCc1ccc(F)cc1	4%	-4%	10%	-13%	0%
O=C(O)CC1(CC(=O)Nc2ccc(F)c(Cl)c2)CCCCC1	43%	-7%	-10%	4µM*	18%
CCCOc1cccc(C(=O)NC(=S)Nc2cccc(C(F)(F)F)c2)c1	10µM*	-3%	?	18µM*	4%
COc1ccccc1NC(=O)CCNS(=O)(=O)c1ccc2[nH]c(=O)oc2c1	1%	30µM*	-9%	·	18%
CCCCOCCO	16%	0%	1%	-6%	·
Nc1nc(CN2CCN(c3ccccc3)CC2)nc(N2CCCc3ccccc32)n1	-27%	-5%	-12%	?	1%
CCCOc1ccc(F)cc1-c1cc(C(=O)Nc2ccc(OC)cc2C)[nH]n1	·	4%	·	·	·
CCOC(=O)C1CCCN(c2cc(NCCCO)c([N+](=O)[O-])c3nonc23)C1 (centres undefined)	34%	·	-2%	?	6%
Cc1c(C(=O)NCCSCc2ccccc2)cccc1[N+](=O)[O-]	28%	-6%	1%	3.2µM*	-2%
Oc1ccc2ccccc2c1/C=C\c1ccc2c(Br)cc(Br)c(O)c2n1	·	·	·	21%[13.5 µM]	·
COc1cccc(C(C(=O)NCC2CCCO2)N(C(=O)Cn2nnc3ccccc32)c2ccc(NC(C)=O)cc2)c1 (centres undefined)	11%	0%	-9%	·	13%
N#Cc1ccc(CS(=O)(=O)c2nnnn2-c2ccccc2)cc1	?	·	-21%	0.79µM*	9%
C[C@H]1CN([C@@H](C)CO)C(=O)c2cc(Br)cnc2O[C@@H]1CN(C)S(C)(=O)=O	·	-9%	·	·	·
O=C(O)c1cccc(NC(=S)N/N=C/c2ccccn2)c1	4.5µM*	-13%	?	20µM*	-14%
CC(C)(C)NC(=O)C[C@H]1C[C@H](C(=O)N2CCCCC2)[C@@]2(C)c3[nH]c4cc(-c5ccco5)ccc4c3CCN2C1=O	·	24µM*	·	·	·
O=C1CC(SCCc2nc3ccccc3[nH]2)C(=O)N1c1ccc(Cl)cc1 (centres undefined)	-18%	-14%	6%	?	-13%
CC(C)Cc1ccc(-c2cc3nc(NCCc4ccc(S(N)(=O)=O)cc4)ccn3n2)cc1	·	9%	·	·	·
CC(=O)Nc1cc(-c2cccc(C(=O)NCCN(C)C)c2)cn2c(-c3cccc(C(F)(F)F)c3)cnc12	·	-13%	·	·	·
CCOC(=O)C1=C(C)N=c2s/c(=C/c3ccc(OCC(=O)O)cc3)c(=O)n2C1c1ccc(F)cc1 (centres undefined)	20%	?	12%	·	79µM*
Nc1c(-c2ccccc2)nc(Cl)nc1-c1ccccc1	14%	4%	2%	?	-3%
